This is a sample that favours compounds with a hit; in the whole collection about 3.5% have one here.
TRb SRC2 PPI: disrupts binding of human TR beta to SRC2 | TRbeta-SRC2 peptide binding, fluorescence polarization; receptor liganded with 1 µM T3 | Potency, µM (doses to about 106 µM), actives largely listed as inhibitors | 280,000 tested, 0.065% active | AID 1469; note: nearly all actives have a fitted effect of over 50% in size
Target sequence (P10828 whole entry, looked up): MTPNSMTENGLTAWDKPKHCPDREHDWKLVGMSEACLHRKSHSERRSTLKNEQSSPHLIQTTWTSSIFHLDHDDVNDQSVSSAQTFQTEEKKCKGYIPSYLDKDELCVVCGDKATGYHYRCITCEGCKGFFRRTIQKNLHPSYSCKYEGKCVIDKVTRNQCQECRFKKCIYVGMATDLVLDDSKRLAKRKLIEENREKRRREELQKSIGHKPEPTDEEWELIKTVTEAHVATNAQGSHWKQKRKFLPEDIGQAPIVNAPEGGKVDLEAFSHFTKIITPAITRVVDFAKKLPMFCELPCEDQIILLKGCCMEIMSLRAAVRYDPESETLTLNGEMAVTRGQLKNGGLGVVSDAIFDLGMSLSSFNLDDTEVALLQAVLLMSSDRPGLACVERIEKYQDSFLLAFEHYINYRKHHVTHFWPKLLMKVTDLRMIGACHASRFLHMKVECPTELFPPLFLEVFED
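Fluorescence polarization of 20 nM Texas Red SRC2 peptide (20-aa NR interaction domain) bound to 0.6 uM human TRb ligand-binding domain, with 1 uM T3, after 5 hr at ambient temperature; inhibition seen as decreased polarization.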
Tau fibril FP: blocks human tau fibril formation measured by polarization | 280,000 tested, 0.39% active | Potency, µM (top dose mostly 57.7 µM), hits mostly inhibitors | K18 P301L tau heparin fibrillization, Alexa594 FP, 6 h | P10636; note: nearly all actives have a fitted effect of over 55% in size
Target sequence (P10636 561-689 P618L limits assumed): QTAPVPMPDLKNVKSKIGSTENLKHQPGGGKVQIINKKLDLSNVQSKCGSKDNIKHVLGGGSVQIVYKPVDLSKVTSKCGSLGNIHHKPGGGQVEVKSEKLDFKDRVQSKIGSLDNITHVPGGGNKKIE
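Heparin (20 uM) drove fibril formation of recombinant tau K18 P301L, 15 uM unlabeled with 0.24 uM Alexa 594 label, for 6 hr at 37 C in 100 mM sodium acetate pH 7. Fluorescence polarization (555/632 nm) read 1 hr after 30 uM ThT.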
Tau fluor counter: counter-screen for tau fibril formation inhibitors; tau K18 P301L Alexa594 fluorescence, heparin fibrillization; Potency, µM (top dose mostly 57.7 µM); 280,000 tested, 0.93% active; note: nearly all actives have a fitted effect of over 55% in size
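Human tau K18 P301L (15 uM unlabeled, 0.24 uM Alexa 594-labeled) in 100 mM sodium acetate pH 7 with 20 uM heparin, 6 hr at 37 C. ThT 30 uM added, 1 hr ambient; Alexa 594 FP and total fluorescence read at 555/632 nm.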
JMJD2E inh: blocks human JMJD2E demethylase activity; B2RXH2; JMJD2E catalytic domain, FDH-coupled NADH fluorescence (FDH is formaldehyde dehydrogenase); Potency, µM (series often up to 57.1 µM), hits mostly inhibitors; 230,000 tested, 1.6% active; AID 2147; active = well fitted inhibition curve with a large enough effect, not every such curve was filed as active; inconclusive = small, poorly fitted or top-dose-only effect, or another doubt; inactive = no such curve, though single readings can be large or run the other way; note: nearly all actives have a fitted effect of over 50% in size
Tau ThT inhib: inhibitors of human tau fibril formation, thioflavin T binding; P10636; recombinant tau K18 P301L, heparin-induced fibrillization, ThT fluorescence; Potency, µM (series often up to 57.4 µM), hits mostly inhibitors; 270,000 tested, 2.1% active; AID 1460; note: nearly all actives have a fitted effect of over 55% in size
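ThT emission at 510 nm, taken 1 hr after adding 30 uM dye, quantifies aggregates formed when 20 uM heparin acts on human tau K18 P301L for 6 hr at 37 C.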
TR SRC2 fluor cs: alters Texas Red total fluorescence, flagging assay interference; 280,000 tested, 0.29% active; Potency, µM (top dose mostly 106 µM); TRb/SRC2 Texas Red total fluorescence interference; active = well fitted curve in either direction with a large enough effect; inconclusive = small, poorly fitted or top-dose-only effect
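Flags fluorescent or light-absorbing compounds by total fluorescence, S + 2P, at 555 nm excitation and 632 nm emission. Mixture: 20 nM Texas Red SRC2 peptide, 0.6 uM human TRb LBD, 1 uM T3, 5% DMSO; compound exposure 5 h at ambient temperature.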
Of the large screens only hits and unclear results are named; the others gave an inactive call; [ ] = another dose, or the depositor's remark. Unless noted, calls come from the whole dose curve; as a rule, active = well fitted curve in the direction sought with a large enough effect; inconclusive = small, poorly fitted or top-dose-only effect, or another doubt; inactive = no such curve, though single readings can be large; an effect the other way counts as inactive or inconclusive.

COc1ccc(S(=O)(=O)NN(C)c2nc(C(F)(F)F)nc3ccccc23)cc1	none
COc1cc2cc3c(N)c(C(=O)Nc4sc(C)c(C)c4C#N)sc3nc2cc1OC	TRb SRC2 PPI inconclusive, JMJD2E inh inconclusive, Tau ThT inhib 5µM, TR SRC2 fluor cs inconclusive
C/C(CC(=O)Nc1cccc(Cl)c1)=N\NC(=O)Cc1ccc(Cl)cc1	Tau fibril FP inconclusive
O=S(=O)(c1ccc2c(c1)CCCN2)N1CCCC2CCCCC21 (configuration not stated)	Tau fluor counter inconclusive
N#C/C(=N\Nc1ccccc1Cl)C(=O)c1ccccc1	Tau fibril FP inconclusive, Tau ThT inhib 20µM
COCCCNc1nc2nonc2nc1N1CCN(C2CCCC2)CC1	none
FC(F)Sc1ccc(NC(=S)NCC2CCCCC2)cc1	Tau fibril FP inconclusive, Tau fluor counter 14.1µM[quencher]
Oc1ccc2ccccc2c1/C=N/c1nc2c(s1)CCCC2	TRb SRC2 PPI inconclusive, Tau fibril FP inconclusive, Tau fluor counter inconclusive, JMJD2E inh inconclusive, Tau ThT inhib 31.6µM
Cc1ccc2nc(-c3ccc(NC(=O)COc4c(C)ccc(C)c4C)cc3)sc2c1	Tau ThT inhib inconclusive (no result: JMJD2E inh)
COc1ccc(OC)c(-n2c(Cn3c(-c4ccccn4)nc4ccccc43)n[nH]c2=S)c1	JMJD2E inh inconclusive
Cc1cccc(N=Nc2c(C)c(C#N)c(O)[nH]c2=O)c1	Tau ThT inhib 1.1µM
CCN(c1ccccc1)S(=O)(=O)c1nnc(NC(=O)c2ccccc2OC)s1	Tau ThT inhib 3.16µM (no result: JMJD2E inh)
c1ccc2c(Nc3nc4c(s3)CCCC4)cccc2c1	Tau fluor counter inconclusive, JMJD2E inh inconclusive, Tau ThT inhib inconclusive
CCOC(=O)c1c(-c2ccc(C)cc2)csc1NC(=O)c1cc(=O)c2cc(C)ccc2o1	Tau fibril FP inconclusive, Tau ThT inhib 25µM, TR SRC2 fluor cs inconclusive (no result: JMJD2E inh)
COC(=O)[C@@H]1CC[C@H](C)[C@@H](c2ccc(C)cc2)N1C(=O)c1ccc(/C=N/OC[C@@H](O)COCc2ccco2)cc1	Tau ThT inhib inconclusive
CN(C)S(=O)(=O)c1ccc(-c2csc(N/N=C/c3ccco3)n2)cc1	Tau fluor counter inconclusive, Tau ThT inhib inconclusive
O=C(OCn1ncc(Cl)c(Cl)c1=O)c1ccc(C(F)(F)F)cc1	Tau ThT inhib 32µM
CC(=C/c1ccco1)/C=N/N1CCN(c2ccccc2)CC1	Tau ThT inhib 14µM
O=C(Cn1c(-c2cccs2)cc2ccccc21)NCCCN1CCN(c2ccc(F)cc2)CC1	TRb SRC2 PPI inconclusive, TR SRC2 fluor cs 63µM[quencher] (no result: JMJD2E inh)
COC(=O)C(CCSC)NC(=O)c1cc2c(n(-c3ccc(OC)cc3)c1=O)CC(C)(C)CC2=O (configuration not stated)	none (no result: JMJD2E inh)
COc1cc(CO)c(Br)cc1OCC(=O)Nc1ccccc1C	none
O=C1Nc2ccc(F)cc2C12Nc1ccccc1-c1nnc(SCc3ccccc3F)nc1O2 (configuration not stated)	Tau fibril FP inconclusive, Tau fluor counter inconclusive, Tau ThT inhib 25.1µM
CC(C)(C)OC(=O)NNC(=O)C12CC3CC(CC(C3)C1)C2	none
COc1ccccc1CNC(=O)c1c[nH]c2ccc(S(=O)(=O)Nc3cc(C)cc(C)c3)cc2c1=O	Tau fibril FP 8.9µM, Tau fluor counter inconclusive (no result: JMJD2E inh)
COc1ccc(N/N=C(/C)c2cnnc(-c3ccccc3)n2)cc1	Tau fluor counter inconclusive, Tau ThT inhib 2.8µM
COc1ccc2c(c1)OCC1=C2CCC2(C)C(=O)CC=C12 (configuration not stated)	Tau fibril FP inconclusive, Tau fluor counter inconclusive, JMJD2E inh inconclusive, Tau ThT inhib 20µM
Cc1ccc(C2=NNC(=O)C(c3ccc(Cl)cc3)C2)cc1 (configuration not stated)	none
COc1ccc(OC)c(Nc2nc(-c3ccccc3O)nc3ccccc23)c1	Tau fluor counter inconclusive
COc1ccc(N(CC(=O)N2CCc3ccccc3C2)S(C)(=O)=O)cc1OC	none
CCSc1ncc(Cl)c(C(=O)Nc2nc3ccc(OC)cc3s2)n1	TRb SRC2 PPI inconclusive, TR SRC2 fluor cs 2.5µM[quencher] (no result: JMJD2E inh)
CCCNC(=O)c1ccc2nc(-c3ccccc3)c(-c3ccccc3)nc2c1	JMJD2E inh inconclusive
COc1ccc(N2C(=O)C(Cl)=C(Oc3cccc(OC)c3)C2=O)cc1	Tau fibril FP 22.4µM, Tau ThT inhib 14.1µM
O=C(Nc1ccc(-c2csc(Nc3ccc(Cl)cc3)n2)cc1)c1cccc(C(F)(F)F)c1	Tau fluor counter 4µM[quencher], JMJD2E inh inconclusive, Tau ThT inhib inconclusive
Cc1ccccc1NC1=C/C(=N\S(=O)(=O)c2cccs2)c2ccccc2C1=O	Tau fluor counter inconclusive, Tau ThT inhib 8.91µM
COc1cccc(C2=NCCc3cc4c(cc32)OCO4)c1OC	none
N#C/C(=C\c1ccc(-c2ccc(Br)cc2)o1)C(=O)NCCc1c[nH]c2ccccc12	Tau fluor counter inconclusive, Tau ThT inhib inconclusive
Cc1ccc2occ(CC(=O)Nc3ccc(Cl)c(C(F)(F)F)c3)c2c1	Tau fibril FP 14.1µM, Tau fluor counter inconclusive (no result: JMJD2E inh)
O=C(O)c1ccc(NC2=Nc3cccc4cccc2c34)cc1	JMJD2E inh inconclusive (no result: Tau ThT inhib)
NS(=O)(=O)c1ccc(N=Nc2c[nH]c(=O)c(O)c2)cc1	Tau fibril FP inconclusive, Tau fluor counter inconclusive, JMJD2E inh 32µM, Tau ThT inhib 2.5µM, TR SRC2 fluor cs inconclusive
COc1cc(C=O)ccc1OCC(=O)NC(C)(C)C	none
CC#CCC1(C(=O)OC)C(=O)NC[C@H]1c1ccccc1 (some centres not stated)	none
COc1cccc(-c2nc(SCC(=O)NC3CCCC3)c(-c3ccc(C)cc3)[nH]2)c1	Tau fibril FP inconclusive, Tau fluor counter 11.2µM[quencher] (no result: JMJD2E inh)
CN1CCc2c(sc3ncn4nc(-c5ccccc5O)nc4c23)C1	Tau fibril FP inconclusive, JMJD2E inh 22.4µM, Tau ThT inhib 28.2µM
COc1ccc(N/N=C(\C#N)C(=N)SCc2ccccc2)cc1	Tau fluor counter inconclusive, Tau ThT inhib 14µM
Cc1ccccc1C(=O)N1CCN(c2ccc([N+](=O)[O-])c(NCc3cccnc3)c2)CC1	Tau ThT inhib inconclusive
CC(/C=C/c1ccc(N(C)C)cc1)=N\N=C1\NC(=O)CC(C(=O)Nc2ccccc2)S1 (configuration not stated)	Tau fluor counter inconclusive, Tau ThT inhib inconclusive

Assay outcomes as filed in PubChem.
